SMILES strings stand for the structures. About 520 (0.27%) of roughly 190,000 compounds were called active. Not shown: some 2% with an inconclusive outcome. For the sample, actives were picked, then their nearest neighbours and some compounds at random. Unmarked numbers belong to inactive results.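 Rule for the calls: active = GTP binding activity at least 20 points away from the 100% control level, either lower or higher; inconclusive = compound flagged as likely green fluorescent, judged across all proteins; inactive = the rest.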

This experiment concerns the target Ras-related C3 botulinum toxin substrate 1 (Homo sapiens) (UniProt P63000). The experiment in a line: wildtype Rac1 GTP binding modulators, primary screen, biochemical, GST-Rac1 beads, flow cytometry, multiplex (AID 757). The settings on record: fluorescent GTP binding, at 10 µM, actives lie on both sides, 0 = cold GTP competed, 100 = untreated. A general note: Flow cytometry measures light scatter and fluorescence of single cells or particles in a stream.
For `CN(CCN1CCOCC1)Cc1nc(-c2ccc3c(c2)OCO3)no1`, the GTP binding activity (% of control) is 98%.

As for `CSCC(NS(=O)(=O)c1ccc(C)cc1)C(=O)O` (stereo unspecified), the GTP binding activity (% of control) was 104%. Regarding `O=C(CSc1ccccc1F)NC1CCS(=O)(=O)C1` (stereo unspecified), the GTP binding activity (% of control) is 96%. Then `COc1cc(NS(=O)(=O)c2ccc(NC(=O)c3ccc(S(=O)(=O)N4CCCCC4)cc3)cc2)ncn1`, with 95%; and `CC(C)(C)NC(=O)NC(=O)COC(=O)Cc1ccc(Cl)cc1Cl`, with 101%. Regarding `OCCC1CN(Cc2ccc(Oc3ncccn3)cc2)CCN1CCc1ccccc1` (stereo unspecified), the GTP binding activity (% of control) is 98%.

Consider `CCOc1ccc(CN2CCN(Cc3ccon3)CC2CCO)cc1` (stereo unspecified), for which the GTP binding activity (% of control) was 99%. The same measure for `Cc1csc(CN(C)C(=O)CC2C(=O)NCCN2CC(C)(C)C)n1` (stereo unspecified): 98%; for `CCC/C(O)=C1\C(=O)CC(C)(C)CC1=Nc1ccccc1OC`: 125% [activator] (active); for `CC(=O)Cn1ncc(N2CCOCC2)c(Br)c1=O`: 95%. The same measure for `c1ccc(-c2nnc(N3CCOCC3)c3ccccc23)cc1`: 97%. As to `O=C(C1CCCN1S(=O)(=O)c1ccc(Br)cc1)N1CCOCC1` (stereo unspecified), the GTP binding activity (% of control) was 97%. The same measure for `Oc1ccccc1C=NC1CCCCC1N=Cc1ccccc1O` (stereo unspecified): 100%; for `C/C(=N\OC(=O)c1ccccc1)c1c(C)nc2cc(C)ccn12`: 85%; for `CSc1nsc(SC)c1NC(=O)OC1CCCCC1`: 30% (active). For the compound `C/C(=N\OCC(=O)Nc1ccc(Br)cc1)c1cccs1`, the GTP binding activity (% of control) is 93%.

Take `CCOc1ccccc1N=C1NC(=O)CS1`: the GTP binding activity (% of control) is 96%. Then `CCn1ccnc1CN(C)Cc1nc(-c2ccc3c(c2)OCO3)no1`, with 99%; and `O=C(CSc1ccccc1)Nc1ccc(C(=O)Nc2cccc(O)c2)cc1`, with 75% (active). Then `CN1C(=O)/C(=C/c2ccc(C(=O)NC3CCCC3)cc2)Oc2ccccc21`, with 99%. The same measure for `CC(Oc1ccc(Br)cc1Br)C(=O)NC1CCCC1` (stereo unspecified): 96%. As to `O=C(c1ccc(N2CCOCC2)c([N+](=O)[O-])c1)N1CCN(S(=O)(=O)c2cccs2)CC1`, the GTP binding activity (% of control) is 96%. Consider `COc1ccc(-n2c(O)c(C=NCC(c3ccco3)N3CCCC3)c3ccccc3c2=O)cc1OC` (stereo unspecified), for which the GTP binding activity (% of control) is 102%. As for `CCCSc1nc2[nH]ncc2c(=O)[nH]1`, the GTP binding activity (% of control) is 100%. Then `CC(=O)c1ccc(-c2nnc(CCC(=O)N(C)Cc3cnc4ccccn34)o2)s1`, with 92%; and `Cc1nc(-c2ccccc2)sc1C(=O)/C=C/N(C)C`, with 96%; and `CC1CC1C(=O)OCC(=O)c1c(N)n(C)c(=O)n(C)c1=O` (stereo unspecified), with 92%. Then `O=C(CCC(=O)NNc1nc2ccccc2c2nc(-c3ccccc3)nn12)NCCCN1CCCC1=O`, with 96%. Then `CC(=O)N1N=C(c2ccccc2)OC1c1cccnc1` (stereo unspecified), with 98%.

Regarding `COc1ccc(/C=C/C(=O)Nc2cccnc2)cc1OC`, the GTP binding activity (% of control) is 98%. Then `COc1ccc(C)cc1NC(=O)NCc1ccccn1`, with 103%; and `CC(C)CCN1CCN(C/C=C/c2ccco2)CC1CCO` (stereo unspecified), with 94%. The same measure for `CN(C)c1ccc(C(=S)N2CCN(C(=S)Nc3ccc(Cl)cc3)CC2)cc1`: 98%; for `Cc1ccc(NC(=S)NC(=O)c2ccc(-c3ccccc3)cc2)c(C)c1`: 99%; for `O=C1c2oc3ccc(Br)cc3c(=O)c2C(c2cccc(F)c2)N1CCO` (stereo unspecified): 123% [activator] (active). `O=C(CC1CCCCC1)NCc1ccc(F)cc1`: the GTP binding activity (% of control) is 100%. Then `CCOC(=O)N1CCN(Cc2nc(Cc3cccc(C(F)(F)F)c3)no2)CC1`, with 99%; and `COc1ccc(/C=N/Nc2ncnc3sc4c(c23)CCCC4)cc1O`, with 77% (active). The same measure for `COc1cccc(CNC(=O)CCC2CCCN(C(=O)c3cc(C)[nH]n3)C2)c1` (stereo unspecified): 100%; for `COc1ccc(C2(CNC(=O)C(c3ccccc3)c3ccccc3)CCOCC2)cc1OC`: 123% [activator] (active); for `O=C(N1CCCCC1)N1CCN(C(=O)N2CCCCC2)CC1`: 98%. Then `Cc1ccc(CCCOC(=O)C[N+]2(C)CCCCC2)cc1`, with 100%.

`CC1CCC(NC(=O)C2c3ccccc3C(=O)N2Cc2ccc3c(c2)OCO3)CC1` (stereo unspecified): the GTP binding activity (% of control) was 99%. With `Cc1cnc(C(=O)N2CCCC(C(=O)c3ccc(C(F)(F)F)cc3)C2)cn1` (stereo unspecified), the GTP binding activity (% of control) was 100%. For `COc1cc(COCC(O)CN2CCN(Cc3ccc4c(c3)OCO4)CC2)cc(OC)c1OC` (stereo unspecified), the GTP binding activity (% of control) was 102%. Then `O=C(c1cn2ccccc2n1)N1CCc2c([nH]c3ccccc23)C1c1ccccn1` (stereo unspecified), with 98%.

These data come from PubChem BioAssay AID757 (NMMLSC, 2007).
